Reference: PubChem BioAssay AID1159580 (chemical genetic matrix, 2015)
Out of some 5,500 compounds screened, about 2,000 (36%) were called active. Roughly 18% stayed inconclusive and do not appear here. Cut-off read from the data, not from the text of the source: active = normalized growth mostly below about 0.91 (no sharp cut-off); inconclusive = no clear call, values can overlap the other calls; inactive = mostly above about 0.92. This is one part of the list.

Test: chemical genetic growth profiling, strain panel (AID 1159580);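 note: tested at 20 µM; growth read once vehicle control cultures reached saturation at 30 °C; 1 = growth at the plate median or of vehicle wells; lower values mean less growth of the strain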
Details: S. cerevisiae deletion strains, growth OD

Measured: normalized growth

CC1(C)C=CC(=O)[C@@]2(C)C1CC(=O)[C@]1(C)C2CC[C@@]2(C)[C@H](c3ccoc3)OC(=O)C3OC321 (stereo partly drawn)
inactive: locus YAL021C, strain ccr4, active compounds read low 0.977 | locus YAL026C, strain drs2, active compounds read low 1 | locus YAL030W, strain snc1, active compounds read low 0.995 | locus YBL061C, strain skt5, active compounds read low 0.998 | locus YBR009C, strain hhf1, active compounds read low 0.984 | locus YBR021W, strain FUR4, active compounds read low 1 | locus YBR023C, strain chs3, active compounds read low 0.983 | locus YBR171W, strain sec66, active compounds read low 1.01 | locus YBR229C, strain ROT2, active compounds read low 0.944 | locus YBR231C, strain swc5, active compounds read low 1 | locus YBR279W, strain paf1, active compounds read low 0.988 | locus YCL011C, strain gbp2, active compounds read low 0.996 | locus YCL016C, strain dcc1, active compounds read low 0.99 | locus YCL029C, strain bik1, active compounds read low 0.96 | locus YCL061C, strain MRC1, active compounds read low 1.01 | locus YCL069W, strain vba3, active compounds read low 0.995 | locus YCR088W, strain abp1, active compounds read low 1 | locus YDL005C, strain med2, active compounds read low 0.996 | locus YDL035C, strain GPR1, active compounds read low 0.945 | locus YDL040C, strain nat1, active compounds read low 0.996 | locus YDL074C, strain BRE1, active compounds read low 0.926 | locus YDL101C, strain DUN1, active compounds read low 0.967 | locus YDL185W, strain tfp1, active compounds read low 0.966 | locus YDL192W, strain arf1, active compounds read low 0.94 | locus YDR001C, strain nth1, active compounds read low 0.992 | locus YDR069C, strain doa4, active compounds read low 0.976 | locus YDR101C, strain arx1, active compounds read low 0.93 | locus YDR159W, strain sac3, active compounds read low 0.954 | locus YDR162C, strain NBP2, active compounds read low 0.953 | locus YDR195W, strain ref2 1.03 | locus YDR297W, strain sur2, active compounds read low 0.983 | locus YDR318W, strain mcm21, active compounds read low 0.969 | locus YDR334W, strain swr1, active compounds read low 1 | locus YDR335W, strain msn5, active compounds read low 1 | locus YDR388W, active compounds read low 0.982 | locus YDR392W, strain spt3, active compounds read low 0.982 | locus YDR502C, strain sam2, active compounds read low 0.983 | locus YEL003W, strain gim4, active compounds read low 0.994 | locus YEL037C, strain rad23, active compounds read low 1 | locus YEL061C, strain CIN8 (second series), active compounds read low 0.997 | locus YEL061C, strain CIN8, active compounds read low 0.971 | locus YER015W, strain faa2, active compounds read low 0.982 | locus YER016W, strain bim1, active compounds read low 0.985 | locus YER110C, active compounds read low 0.959 | locus YER111C, strain swi4, active compounds read low 1 | locus YER155C, strain BEM2 (second series), active compounds read low 1.01 | locus YER155C, strain BEM2, active compounds read low 0.998 | locus YER167W, strain BCK2, active compounds read low 0.959 | locus YFR010W, strain ubp6, active compounds read low 1.01 | locus YGL078C, strain dbp3, active compounds read low 1.02 | locus YGL086W, strain mad1, active compounds read low 0.979 | locus YGL167C, strain pmr1, active compounds read low 0.991 | locus YGL173C, strain kem1, active compounds read low 0.994 | locus YGL227W, strain vid30, active compounds read low 0.994 | locus YGL240W, strain doc1, active compounds read low 0.99 | locus YGL248W, strain PDE1, active compounds read low 0.974 | locus YGL253W, strain hxk2, active compounds read low 0.994 | locus YGR078C, strain PAC10, active compounds read low 0.981 | locus YGR135W, strain pre9, active compounds read low 1.03 | locus YGR252W, strain gcn5, active compounds read low 0.966 | locus YHR013C, strain ard1, active compounds read low 0.968 | locus YHR027C, strain rpn1, active compounds read low 0.979 | locus YHR030C, strain SLT2, active compounds read low 0.98 | locus YHR079C, strain IRE1 (second series), active compounds read low 0.975 | locus YHR094C, strain hxt1, active compounds read low 0.967 | locus YHR129C, strain ARP1, active compounds read low 0.98 | locus YHR142W, strain chs7, active compounds read low 0.999 | locus YHR200W, strain rpn10, active compounds read low 0.986 | locus YIL066C, strain RNR3, active compounds read low 0.904 | locus YIL073C, strain SPO22, active compounds read low 1.01 | locus YIL125W, strain kgd1, active compounds read low 0.968 | locus YIR030C, strain dcg1, active compounds read low 0.969 | locus YJL092W, strain hpr5, active compounds read low 0.999 | locus YJL095W, strain BCK1 (second series), active compounds read low 0.985 | locus YJL095W, strain BCK1, active compounds read low 0.981 | locus YJL115W, strain asf1, active compounds read low 0.994 | locus YJL129C, strain trk1, active compounds read low 0.976 | locus YJL134W, strain LCB3, active compounds read low 0.975 | locus YJL154C, strain vps35, active compounds read low 0.996 | locus YJL164C, strain tpk1, active compounds read low 0.991 | locus YJL166W, strain qcr8, active compounds read low 0.992 | locus YJL168C, strain set2, active compounds read low 0.98 | locus YJL187C, strain SWE1 (second series), active compounds read low 0.977 | locus YJL187C, strain SWE1, active compounds read low 0.997 | locus YJR043C, strain POL32, active compounds read low 0.981 | locus YKL009W, strain mrt4, active compounds read low 1.02 | locus YKL068W, active compounds read low 0.993 | locus YKL085W, strain MDH1 (second series), active compounds read low 1 | locus YKL085W, strain MDH1, active compounds read low 1 | locus YKL160W, strain elf1, active compounds read low 0.987 | locus YKL190W, strain CNB1, active compounds read low 0.975 | locus YKR001C, strain vps1, active compounds read low 0.996 | locus YKR026C, strain gcn3, active compounds read low 0.989 | locus YKR091W, strain srl3, active compounds read low 0.994 | locus YLL001W, strain dnm1, active compounds read low 1.01 | locus YLL026W, active compounds read low 0.984 | locus YLL041C, strain sdh2, active compounds read low 1 | locus YLR027C, strain aat2, active compounds read low 0.984 | locus YLR039C, strain RIC1, active compounds read low 0.863 | locus YLR058C, strain SHM2, active compounds read low 0.949 | locus YLR102C, strain apc9, active compounds read low 0.972 | locus YLR221C, strain rsa3, active compounds read low 1 | locus YLR258W, strain gsy2, active compounds read low 0.988 | locus YLR262C, strain YPT6 (second series), active compounds read low 0.905 | locus YLR262C, strain YPT6, active compounds read low 0.857 | locus YLR268W, strain sec22, active compounds read low 0.911 | locus YLR320W, strain mms22, active compounds read low 0.988 | locus YLR342W, strain FKS1 (second series), active compounds read low 0.915 | locus YLR342W, strain FKS1, active compounds read low 1.01 | locus YLR357W, strain rsc2, active compounds read low 1.01 | locus YLR370C, strain arc18, active compounds read low 0.992 | locus YLR384C, strain iki3, active compounds read low 1 | locus YLR418C, strain cdc73, active compounds read low 0.952 | locus YML016C, strain PPZ1, active compounds read low 0.951 | locus YML032C, strain rad52, active compounds read low 0.936 | locus YML120C, strain ndi1, active compounds read low 0.99 | locus YML124C, strain tub3, active compounds read low 0.973 | locus YMR058W, strain fet3, active compounds read low 1.01 | locus YMR078C, strain ctf18, active compounds read low 0.974 | locus YMR125W, strain sto1, active compounds read low 0.995 | locus YMR129W, active compounds read low 0.99 | locus YMR205C, strain PFK2, active compounds read low 1.01 | locus YMR223W, strain ubp8, active compounds read low 0.984 | locus YMR231W, strain pep5, active compounds read low 1.01 | locus YMR263W, strain SAP30, active compounds read low 0.975 | locus YMR307W, strain GAS1, active compounds read low 0.865 | locus YNL067W, strain RPL9B, active compounds read low 1.02 | locus YNL071W, strain lat1, active compounds read low 0.999 | locus YNL153C, strain GIM3, active compounds read low 0.981 | locus YNL209W, strain ssb2, active compounds read low 0.984 | locus YNL233W, strain BNI4, active compounds read low 0.984 | locus YNL248C, strain rpa49, active compounds read low 0.983 | locus YNL250W, strain rad50, active compounds read low 1 | locus YNL271C, strain bni1, active compounds read low 0.963 | locus YNL298W, strain CLA4, active compounds read low 0.97 | locus YNL307C, strain MCK1, active compounds read low 0.961 | locus YNL322C, strain KRE1 (second series), active compounds read low 0.989 | locus YNR049C, strain mso1, active compounds read low 1 | locus YNR052C, strain pop2, active compounds read low 0.977 | locus YOL006C, strain TOP1, active compounds read low 0.813 | locus YOL012C, strain htz1 1.08 | locus YOL147C, strain pex11, active compounds read low 0.971 | locus YOR001W, strain rrp6, active compounds read low 1 | locus YOR061W, strain CKA2, active compounds read low 0.924 | locus YOR069W, strain VPS5, active compounds read low 0.981 | locus YOR070C, strain gyp1, active compounds read low 1 | locus YOR080W, strain dia2, active compounds read low 1 | locus YOR083W, strain WHI5, active compounds read low 0.999 | locus YOR106W, strain vam3, active compounds read low 1 | locus YOR136W, strain idh2, active compounds read low 0.981 | locus YOR144C, strain elg1, active compounds read low 0.973 | locus YOR184W, strain ser1, active compounds read low 0.922 | locus YOR265W, strain rbl2, active compounds read low 1 | locus YOR270C, strain vph1, active compounds read low 0.833 | locus YOR290C, strain snf2, active compounds read low 0.974 | locus YOR316C, strain cot1, active compounds read low 0.965 | locus YPL051W, strain arl3, active compounds read low 0.987 | locus YPL055C, strain LGE1, active compounds read low 0.884 | locus YPL078C, strain atp4, active compounds read low 1 | locus YPL106C, strain sse1, active compounds read low 1 | locus YPL240C, strain hsp82, active compounds read low 0.999 | locus YPR119W, strain clb2, active compounds read low 0.985 | locus YPR141C, strain kar3, active compounds read low 0.972 | locus YPR163C, strain tif3, active compounds read low 0.956 | locus YPR167C, strain met16, active compounds read low 0.986 | strain wtn01, active compounds read low 0.936
active: locus YDR137W, strain rgp1, active compounds read low 0.843 | locus YLR371W, strain rom2, active compounds read low 0.901
